Molecules are shown by their SMILES. Active and inactive are the calls of the source. Cut-off read from the data, not from the text of the source: active = inhibition above about 30%; inactive = the rest.

The test system of this assay is transactivating tegument protein VP16 (Human herpesvirus 1), Gal4-VP16 luciferase reporter. In words: repression of VP16-driven luciferase reporter – cell-based, luminescence, high throughput, counter-screen for SRC3 inhibitor project (AID 588794). The following applies: mammalian cells, at 3.6 µM, active compounds read high. For orientation: In a reporter assay the amount or activity of a reporter protein is the signal.
As usually defined, the inhibition is the relative decrease from the control value, in per cent. In the case of `N=c1ccn(CC(=O)c2ccc(-c3ccccc3)cc2)cc1`, the inhibition is 43.3% (active).

In the case of `C(=NNc1ccc2ccccc2n1)c1ccccn1`, the inhibition is -12% (inactive). For `CC(=NNC(=S)Nc1ccc(C)cc1)c1ccccn1`, the inhibition is 69.9% (active). To `Cc1cc(-c2nnc(SCC(=O)Nc3ccccc3C(F)(F)F)o2)c(C)n1-c1ccccc1` belongs 11.2% (inactive). Turning to `CCC(=O)NC(c1ccc(Cl)cc1Cl)c1ccc2cccnc2c1O` (stereo unspecified), the inhibition is 34.1% (active). With `CCOc1ccc(C(=O)Nc2cnn(Cc3ccc(Cl)c(Cl)c3)c2)cc1` the figure was 44.1% (active). For `Cc1ccc(-n2c(-c3ccccc3)c[n+]3c2CCc2ccccc2-3)c(C)c1`, the inhibition is 68.1% (active). To `CC1Cc2cc(-c3csc(NC(=O)Cc4cccs4)n3)ccc2N1S(C)(=O)=O` (stereo unspecified) belongs 42.5% (active); to `Cc1ccc2nc(NC(=O)CSCC(=O)OCC(=O)c3ccccc3)sc2c1`, 39% (active). With `O=c1[nH]cnc2c1nnn2C1OC(CO)C(O)C1O` (stereo unspecified), the inhibition was 15.3% (inactive). With `Cc1cccc(-n2c(N)c(-c3nc4ccccc4n3C)c3nc4ccccc4nc32)c1` the figure was -15% (inactive); with `CN(C)c1ccc(/C=C/c2ccc3ccccc3[n+]2C)cc1`, 74.5% (active); with `COc1ccc(C(=O)Nc2cnn(Cc3ccc(Cl)cc3)c2)cc1OC`, 52.7% (active). To `CCOC(=O)c1cc2c(=Cc3ccc(N(C)C)cc3)c3ccccc3n2[n+]1C` belongs 63.4% (active); to `COc1cc(C2c3cc4c(cc3C(OC3OC5COC(c6cccs6)OC5C(O)C3O)C3COC(=O)C23)OCO4)cc(OC)c1O` (stereo unspecified), -8.11% (inactive).

In the case of `CCc1nc(N)nc(N)c1-c1ccc(N(C)Cc2ccccc2)c([N+](=O)[O-])c1`, the inhibition was 54.7% (active).
